Source: the supplement of paper PMC6555819

Key:
Experiment in all cases: PBM binding z-score (relative to random genomic background probes); higher = stronger binding; sequences stand for … in GC…GCGATTGACAGCGTAGAATGAAGG
[1] = system: PPARg:RXRa DBDmut IVT, anti-RXR (DBD mutation: RXRa K156A/R161A, NR concentration 270 nM, RXRa partner concentration 90 nM)
Method in brief: (§1)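 Scanned fluorescence from custom Agilent 4×180K protein-binding microarrays was regression-normalized. Binding z-scores use random background probes as reference. Ligand-free nuclear receptor dimers were incubated on the arrays for 1 h and detected with antibodies against each partner (one per run).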

[2] = system: PPARg:RXRa IVT, anti-PPARg (NR concentration 270 nM, RXRa partner concentration 90 nM)
Method in brief: as §1

[3] = system: PPARg DBDmut:RXRa IVT, anti-PPARg (DBD mutation: PPARg1 K132A/R137A, NR concentration 270 nM, RXRa partner concentration 90 nM)
Method in brief: as §1

[4] = system: PPARg DBDmut IVT, anti-PPARg (DBD mutation: PPARg1 K132A/R137A, NR concentration 270 nM)
Method in brief: as §1

[5] = system: PPARg homodimer (NR concentration 180 nM)
Method in brief: as §1

[6] = system: PXR:RXRa (NR concentration 270 nM, RXRa partner concentration 90 nM)
Method in brief: as §1

[7] = system: PXR homodimer (NR concentration 270 nM)
Method in brief: as §1

[8] = system: RARa:RXR (NR concentration 270 nM, RXRa partner concentration 90 nM)
Method in brief: as §1

[9] = system: RARa homodimer (NR concentration 270 nM)
Method in brief: as §1

[10] = system: RARb:RXRa (NR concentration 270 nM, RXRa partner concentration 90 nM)
Method in brief: as §1

Row | Sequence | PBM binding z-score [1] | PBM binding z-score [2] | PBM binding z-score [3] | PBM binding z-score [4] | PBM binding z-score [5] | PBM binding z-score [6] | PBM binding z-score [7] | PBM binding z-score [8] | PBM binding z-score [9] | PBM binding z-score [10]
1 | TCGAGTAGGTTACGGGCATTCAGAATGGCGTCGA | 3.6 | 3.2 | -0.359 | -0.95 | -0.405 | 0.127 | -0.967 | 0.109 | -1.16 | 1.29
2 | CCTACTGGGCCAAGGGTCATTGATTCCAATGCTC | 3.29 | 5.63 | 0.63 | -0.667 | 1.67 | 3.15 | -0.275 | 3.87 | 0.1 | 3.06
3 | CCTAGCAGGCCAGGGTAACTCAAGCATTTCGCTT | 0.216 | -0.0636 | -1.68 | -1.83 | -0.387 | -0.679 | -0.762 | -0.455 | -0.937 | -0.102
4 | CATCCAAGGTCAAGGTCAGTGAAAGAGACTCGAA | 3.78 | 5.22 | 1.93 | 0.636 | 4.53 | 4.84 | 1.77 | 5.12 | 1.98 | 5.77
5 | GCGACTGGGGCAAAGCAGGTTACTATAAGGTTGG | 4.62 | 3.88 | 0.068 | -0.036 | 0.617 | 0.375 | -0.473 | 0.949 | -0.471 | 0.879
6 | ATCTCTAGGTACAGATAGTTCAGTGAATGCAAAT | -0.154 | 0.347 | 1.38 | 1.2 | 0.865 | 0.698 | 1.5 | 0.218 | 0.726 | 0.832
7 | TCTTGTAGATCACGCAGGTTAAGAAAGCCTGAGT | 2.2 | 1.64 | 0.55 | 0.645 | 0.083 | 0.585 | 0.000906 | 0.685 | 0.00384 | 0.386
8 | TCGAGTAGGTTAGGGGCATTCGGAATGGCGTCGA | 1.94 | 1.69 | -0.634 | -0.223 | 0.203 | 0.507 | -0.0899 | 0.497 | -0.724 | 1.09
9 | CAAACTAGGTCAACGGAAGGTCAAAGTCCGCATG | 8.48 | 8.61 | 4.8 | 2.05 | 7.1 | 5.74 | 2.3 | 7.48 | 2.65 | 5.04
10 | CAACCAAGGTGAACAAGGTCGTTGATTACTATTC | 2.56 | 3.05 | 0.422 | 0.588 | 0.973 | 2.8 | 1.68 | 2.42 | 0.281 | 2.29
11 | AGTACGAGGGCAATGAGTTGATAGCACGGGTGGC | 1.59 | 1.15 | 0.233 | 0.248 | 0.203 | 1.32 | 5.08 | 0.221 | 0.00797 | 2.08
12 | TCTTGTAGATCAAAGGTTAAGTAAGCCGAAGCCT | 2.31 | 3.98 | 0.677 | 0.732 | 0.931 | 2.16 | 0.0156 | 3.2 | 0.12 | 2.23
